This note sets out measurements from PubChem BioAssay (NCI).

Common to all, as to assay: NCI-60 one-dose screen, 48 h (100 = growth as untreated, 0 = no growth, -100 = all killed)
Holding throughout (settings): 10 µM unless noted

Experiment [1] deals with NCI-H23 lung.
Experiment [2] deals with NCI-H226 lung.
Experiment [3] concerns NCI-H322M lung.
In experiment [4] the test system is HOP-62 NSCLC.
Experiment [5] relates to NCI-H460 lung.
The subject of experiment [6] is HOP-92 NSCLC.
Experiment [7] relates to A549/ATCC NSCLC.
In experiment [8] the test system is 786-0 renal.
In experiment [9] the test system is COLO 205 colon.
Experiment [10] deals with NCI-H522 lung.

About 83,000 compounds went through this panel and 20% of them were active in at least one assay; those are over-represented in the sample as a whole.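 Cell lines were cultured in 96-well plates, exposed to a single compound concentration, and assessed for percent growth 48 hours later.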 Unmarked numbers belong to inactive results. Calls of active or inactive are those of the source. The calls were made as follows: active = growth percent below 10; inactive = the rest.

`COc1cc(-c2nc(SCCC(C)C)nc(Nc3ccccc3)c2C#N)cc(OC)c1OC`: the growth was 97.1% in [1]; 101% in experiment [2]; 103% in experiment [3]; 114% in [4]; 101% in [5]; 86.8% in experiment [6]. In addition, the values for the growth in [7], in experiment [8] and in [9] were 91.5%, 91.7% and 99.1%, respectively.

For `CCOC(=O)c1cc(C#N)n2ncc3ccccc3c12`, the growth in experiment [1] was 94.1%; in experiment [2], 91.2%; in experiment [3] it was 102%; in experiment [4], 90.8%; in experiment [5] it was 101%; in experiment [6] it was 80.7%. The growth in experiment [7] is 100%; in [8] it was 95.7%; in experiment [9], 118%.

Regarding `O=C1CN(Cc2ccc(C(=O)NO)cc2)C(=O)[C@@H](Cc2ccccc2)N1`, the growth in [1] was 100%; in experiment [2], 104%; in experiment [3], 102%; in experiment [4], 102%; in [5], 103%; in experiment [6] it was 102%. Besides, the growth in experiment [7] is 96.4%; in experiment [8], 95.8%; in experiment [9] it was 114%.

For the molecule `COc1cc2c(=O)[nH]c3cc([N+](=O)[O-])ccc3c2cc1[N+](=O)[O-]`, the growth in [1] is 55.4%; in experiment [2] it was 45%; in experiment [3], 60.8%; in [4], 85.5%; in experiment [6] it was 45.9%; in experiment [10], 28.7%. Besides, the growth in experiment [7] was 40.5%; in experiment [8], 70.1%; in experiment [9] it was 56.6%.

For the molecule `CC1=C/C(=C(\c2cc(C)c(O)c(C(=O)O)c2)c2c(Cl)cccc2Cl)C=C(C(=O)O)C1=O`, the growth was 98.8% in experiment [1]; 96.7% in experiment [2]; 97.7% in [3]; 97% in experiment [4]; 92.9% in experiment [6]; 97.8% in experiment [10]. Further, the growth in experiment [7] is 100%; in experiment [8], 102%; in [9], 110%.

Turning to `O=C(CCCSc1nc(-c2ccccc2)cc(-c2ccccc2)n1)NO`, the growth in experiment [1] was -2.58% (active); in experiment [2], -6.97% (active); in experiment [3], 12.6%; in [4] it was -8.18% (active); in [5] it was 6.46% (active); in experiment [6], -3.2% (active). The growth in experiment [7] was -1.91% (active); in [8], 7.15% (active); in [9], -14% (active).

In the case of `COc1cc2c(cc1OCCCCCOc1ccc(-n3c(C)nc4ccccc4c3=O)cc1)N=C[C@@H]1CCCN1C2=O`, the growth in experiment [1] is -20.1% (active); in [2], 2.04% (active); in [3], -31.2% (active); in experiment [4], -29% (active); in experiment [6], -17.8% (active); in experiment [10] it was -33.5% (active). Also, the growth in [7] was 7.25% (active); in [8], -42.5% (active); in experiment [9] it was -22.3% (active).

As for `COc1ccc(NC(=O)Nc2ccc(-c3cccnc3)cc2N2CCC(CO)CC2)cc1`, the growth in [1] is 27.1%; in experiment [2] it was 86.8%; in [3] it was 59.1%; in experiment [4] it was 54%; in experiment [6], 78.1%; in experiment [10] it was 25.2%. The growth was 41% in experiment [7], 30.8% in experiment [8] and 70% in experiment [9].

`Cc1cccc(/C=C2\N=C(c3ccccc3)N(c3ccc(S(N)(=O)=O)cc3)C2=O)c1`: the growth in [1] was 90%; in [2], 110%; in experiment [3], 97.5%; in experiment [4] it was 83.5%; in experiment [6] it was 105%; in [10] it was 82.5%. Moreover, the figures for the growth in experiment [7], in experiment [8] and in [9] were 75.7%, 95.2% and 104%, respectively.

On to `O=C(O)CC1CCCCC1c1ccccc1` (stereo unspecified), for which the growth in experiment [1] was 111%; in experiment [2], 98.7%; in experiment [3] it was 103%; in experiment [4], 112%; in experiment [5], 119%; in experiment [6], 99.8%. Moreover, the results for the growth in [7], in [8] and in experiment [9] were 106%, 103% and 113%, respectively.

`Cc1cc2c(C(C)C)c(O)c(O)c(C=NCc3ccoc3)c2c(O)c1-c1c(C)cc2c(C(C)C)c(O)c(O)c(C=NCc3ccco3)c2c1O`: the growth in [1] was 23.5%; in experiment [2], 72%; in [3], 44.5%; in [5] it was 25.5%; in experiment [6] it was 21%; in experiment [10] it was 35.4%. Besides, the growth in [7] is 26.3%; in experiment [8] it was 62.3%; in experiment [9] it was 10.6%.

As to `COc1cc(C(=O)/C=C/c2c(-c3ccc(F)cc3)nc3sccn23)cc(OC)c1OC`, the growth is 56.5% in [1]; 76.1% in experiment [2]; 29.9% in experiment [3]; 61.3% in [4]; -14.9% (active) in experiment [6]; -18.2% (active) in [10]. The growth was 41.1% in experiment [7], 61.5% in experiment [8] and 12.3% in [9].

`N#C/C(=C(/O)CCCO)c1nc2ccccc2c(=O)[nH]1`: the growth in experiment [1] was 91.2%; in experiment [2] it was 93.7%; in [3], 105%; in experiment [4] it was 99%; in experiment [6], 84.9%; in [10], 95%. In addition, the values for the growth in [7], in experiment [8] and in [9] were 95.3%, 102% and 130%, respectively.

As to `CC(C)C1=NOC(=O)C1=Cc1cn(-c2ccccc2)nc1-c1ccccc1`, the growth in experiment [1] is 98%; in experiment [2], 95.2%; in experiment [3], 91%; in experiment [4], 99.8%; in experiment [6], 85.2%; in experiment [10], 68.7%. Further, the growth in experiment [7] was 88.8%; in experiment [8] it was 72.9%; in experiment [9], 110%.
